# The list is not random: actives were taken first. Their share in the collection is about 15%.
# Pf growth 96h: Primary qHTS for delayed death inhibitors of the malarial parasite plastid, 96 hour incubation; P. falciparum luciferase reporter growth, 96 h; Potency, µM (doses to about 28.7 µM), for inactives: at the highest dose activity change, negative = inhibition, hits mostly inhibitors; hit rate 6.9% among 320,000; AID 504834, 2011; also: potency is read from the fitted curve at half-maximal effect; % is scaled to controls: 0 for no effect and ±100 for the full control effect
#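 Luminescence readout: decreased luciferase signal marks inhibited growth of reporter-expressing P. falciparum in infected red cells (2% hematocrit, 0.05% parasitemia final), exposed to compound two generations (96 h, 37 C, 5% CO2).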
# Pf growth 48h: Primary qHTS for delayed death inhibitors of the malarial parasite plastid, 48 hour incubation. Potency, µM (highest dose often 28.7 µM), without a hit: top-dose activity change, negative = inhibition, most hits filed as inhibitors. hit rate 5.9% among 310,000. P. falciparum luciferase growth in erythrocytes, 48 h; also: potency is read from the fitted curve at half-maximal effect; % is scaled to controls: 0 for no effect and ±100 for the full control effect
#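 Luciferase-expressing P. falciparum in infected erythrocytes (2% hematocrit, 0.1% parasitemia final) in RPMI 1640/0.5% Albumax were exposed to compound for 48 hours at 37 C, 5% CO2; growth read as luminescence.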
# Sm TGR block: qHTS Assay for the Inhibitors of Schistosoma Mansoni Peroxiredoxins. purified TGR, DTNB reduction, TNB absorbance 405 nm. Potency, µM (top dose mostly 114 µM), inactives show at the highest dose activity change, negative = inhibition, actives largely listed as inhibitors. hit rate 3% among 360,000. AID 485364, 2010; also: potency is read from the fitted curve at half-maximal effect; % is scaled to controls: 0 for no effect and ±100 for the full control effect; nearly all actives have a fitted effect of over 60% in size
#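 First, TGR (20 nM dispensed) and NADPH were mixed with compound. Second, a 15 min room-temperature incubation followed. Third, further NADPH and then DTNB were added to start the reaction. Finally, TNB absorbance was monitored kinetically.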
# HCMV inh: qHTS Assay for inhibitors of the human cytomegalovirus (HCMV) | HFF cells, HCMV-luciferase reporter, 72 h; active compounds read low | hit rate 4.5% among 410,000 | activity change, negative = inhibition, % at 57.5 µM | AID 1259415, 2018; in the data active = activity change below about -60%; inconclusive = no clear call, values can overlap the other calls; inactive = above about -39%; also: % is scaled to controls: 0 for no effect and ±100 for the full control effect
#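 Luciferase read-out from HCMV-luciferase-infected HFFs (MOI 1 PFU/cell) 72 h post infection at 37C; compounds added after 16 h cell attachment; activity normalized between buffer-only basal and Salinomycin (10uM) inhibitor controls.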
# SARS PLP yeast: qHTS of Yeast-based Assay for SARS-CoV PLP. hit rate 0.19% among 330,000. Potency, µM (doses to about 32.9 µM), inactives show at the top dose activity, positive = growth rescue, most hits filed as activators. S. cerevisiae expressing SARS-CoV PLpro, growth rescue; calls by dose curve; also: potency is read from the fitted curve at half-maximal effect; 0% is about no effect; nearly all actives have a fitted effect of over 55% in size
# HCV inh: qHTS Assay for Inhibitors of Hepatitis C Virus (HCV); Huh7.5.1 HCVcc-Cre infection, luciferase reporter, 44 h; AID 651820, 2012; hit rate 3.4% among 340,000; Potency, µM (doses to about 41.8 µM), without a hit: at the top dose activity change, negative = inhibition, hits mostly inhibitors; also: potency is read from the fitted curve at half-maximal effect; % is scaled to controls: 0 for no effect and ±100 for the full control effect
#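 1,000 cells/well; 4 h culture; + compound; + HCVcc-Cre (~0.5 moi); 44 h; luciferase substrate, RT 15 min; read 15 sec.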
# Numbers without * were called inactive; ? = inconclusive; . = no result given. Unless noted, calls follow the shape of the dose curve; as a rule, active = well fitted curve in the direction sought with a large enough effect; inconclusive = small, poorly fitted or top-dose-only effect, or another doubt; inactive = no such curve, though single readings can be large; an effect the other way counts as inactive or inconclusive.
SMILES,Pf growth 96h,Pf growth 48h,Sm TGR block,HCMV inh,SARS PLP yeast,HCV inh
COc1ccc(OC)c(CC(=O)O)c1,-20%,?,0%,30,0%,12%
Cc1nnc2n(C3CCCCC3)c(=O)c3c4c(sc3n12)CCC4,3.3µM*,-2%,-25%,.,-4%,.
O=C(Cn1c(=O)oc2ccccc21)NCc1ccc(Cl)cc1,.,.,10%,-32,.,.
O=c1c(-c2ccco2)[n+]([O-])c2ccccc2n1OCc1ccccc1F,?,.,?,-30,8%,-7%
COC(=O)C1=C(c2ccc(OCc3ccccc3)cc2)C[C@@H]2CC[C@H]1N2C(=O)NCc1ccc([N+](=O)[O-])cc1,.,.,.,-10,2%,6%
COc1ccc(/C=C/C(=O)C(C(N)=O)=C2SCCS2)cc1,-29%,-27%,6%,-101*,15%,4%
CCc1cc2c(cc3c(=O)n(CC(=O)N4CCCCC4)nc(CC)n32)s1,.,.,6%,-34,.,.
O=C(c1ccccc1)c1ccc2nc(N3CCN(c4ccc(F)cc4)CC3)c3nncn3c2c1,.,.,-2%,-67*,.,.
COc1cc(OC)cc(-c2cc3nc(C)c(CCC(=O)Nc4ccccc4OC)c(C)n3n2)c1,.,.,1%,-62*,.,.
COc1ccc(OCC(=O)Nc2c(C(=O)N(CCN(C)C)Cc3ccco3)oc3ccccc23)cc1,10µM*,?,-9%,?,3%,?
CCOC(=O)CC1(NC(=O)C2CCC(=O)N(Cc3ccccc3F)C2)CCCCC1 (stereo unspecified),-3%,-2%,-2%,-23,-1%,-2%
COc1ccccc1CNS(=O)(=O)c1ccc2c(c1)NC(=O)C(C)S2 (stereo unspecified),?,7%,-10%,-37,-2%,?
Cc1ccc(C)c(NC(=O)CN(C)C(=O)c2ccc(-c3ccc(Cl)cc3)o2)c1,13µM*,1.5µM*,?,-25,-2%,?
COC(=O)N/N=C/c1ccc(-c2cc(Cl)cc(Cl)c2)o1,?,?,2%,-23,-50%,-24%
Cc1ccc(S(=O)(=O)N2C[C@H]3C(=O)C[C@@H](c4ccccc4)N(S(=O)(=O)c4ccc(C)cc4)[C@H]3C[C@H]2c2ccc(Cl)cc2)cc1,.,.,.,-85*,.,.
COc1cccc(Cl)c1NC(=O)N1CCN(c2cc(C)nc3ccccc23)CC1,?,?,11%,-80*,0%,10µM*
CCN1CCN(Cc2cc(Br)cc(Br)c2O)CC1,.,1.7µM*,-21%,1,-6%,?
CN(C)CCN(C(=O)/C=C/c1cccs1)c1nc2ccc(F)cc2s1,10µM*,-23%,5%,-5,-4%,-19%
CCN(CC)Cc1cc(O)c(CN(CC)CC)cc1O,32%,4%,3.2µM*,-26,-2%,19%
COc1cccc(COc2cc3ccccc3nc2C)c1,69%,54%,10%,-79*,0%,5.6µM*
CCN(CC(=O)NCc1ccc(F)cc1)C(=O)CCNS(=O)(=O)c1cccc(C)c1,-19%,?,-5%,32,5%,1%
CC(O)(Cc1cccnc1)c1cccs1 (stereo unspecified),.,.,.,13,.,21%
CC1=CC(C)C2(COC(c3ccc[n+](C)c3)OC2)C(C)C1 (stereo unspecified),10µM*,?,?,-24,-1%,7%
COc1ccc(C(=O)CN2CCN(c3cc(C)nc4ccccc34)CC2)cc1,?,?,20µM*,-61*,-1%,10µM*

# Source: PubChem (National Center for Advancing Translational Sciences (NCATS))
